# Results: PubChem BioAssay (EPA / NIEHS)
# Calls of active or inactive are those of the source. How the source made its calls: active means hit-call score of the fitted dose curve at least 0.9, where 1 is the maximum; inactive means score below 0.9.
# Legend:
# Conditions in all cases: mRNA level, 48 h; actives raise or lower the signal
# [1] = read-out: Intercellular Adhesion Molecule 1 (ICAM1), ICAM1 (gene 3383); assay: LTEA_HepaRG_ICAM1: Life Technologies and Expression Analysis (LTEA) Assay for Intercellular Adhesion Molecule 1 (ICAM1) using HepaRG (AID 2283507)
# Method in brief: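 HepaRG, 48 h exposure, 8-pt half-log series from 100 uM, 0.5% DMSO vehicle, duplicates. Readout: TaqMan qRT-PCR mRNA, housekeeping-normalized (ACTB/GAPDH/POLR2A). Bidirectional curve fit vs DMSO baseline.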
# [2] = read-out: Insulin-like growth factor-binding protein 1 (IGFBP1), IGFBP1 (gene 3484); assay: LTEA_HepaRG_IGFBP1: Life Technologies and Expression Analysis (LTEA) Assay for Insulin-like growth factor-binding protein 1 (IGFBP1) using HepaRG (AID 2283508)
# Method in brief: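 qRT-PCR mRNA read-out (TaqMan, Fluidigm array), normalised to three housekeeping genes; HepaRG cells, 48 h exposure, 8-pt half-log series from 100 uM, 0.5% DMSO vehicle; bidirectional curve fit vs DMSO baseline.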
# [3] = read-out: Interleukin 6 (IL6), IL6 (gene 3569); assay: LTEA_HepaRG_IL6: Life Technologies and Expression Analysis (LTEA) Assay for Interleukin 6 (IL6) using HepaRG (AID 2283509)
# Method in brief: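 HepaRG, ~100,000 cells/well, 48 h pre-culture; serum-free induction medium; cmpd 8-pt half-log from 100 uM, 0.5% DMSO, duplicate, 48 h. Lysis in RLT, TaqMan qRT-PCR; gain or loss vs DMSO.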
# [4] = read-out: Interleukin 6 Receptor (IL6R), IL6R (gene 3570); assay: LTEA_HepaRG_IL6R: Life Technologies and Expression Analysis (LTEA) Assay for Interleukin 6 Receptor (IL6R) using HepaRG (AID 2283510)
# Method in brief: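 Concentration-response in human liver HepaRG cells: eight concentrations from 100 uM downward by half-logs, 48 h exposure, 0.5% DMSO vehicle. IL6R mRNA change measured by qRT-PCR and fitted in both directions relative to vehicle.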
# [5] = read-out: Potassium channel subfamily K member 1 (KCNK1), KCNK1 (gene 3775); assay: LTEA_HepaRG_KCNK1: Life Technologies and Expression Analysis (LTEA) Assay for Potassium channel subfamily K member 1 (KCNK1) using HepaRG (AID 2283511)
# Method in brief: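 Gain or loss of KCNK1 mRNA is the read-out, quantified by qRT-PCR against three housekeeping genes after 48 h chemical treatment of human HepaRG liver cells. Concentrations ran from 100 uM downward in half-log steps, vehicle 0.5% DMSO.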
# [6] = read-out: Keratin 19 (KRT19), KRT19 (gene 3880); assay: LTEA_HepaRG_KRT19: Life Technologies and Expression Analysis (LTEA) Assay for Keratin 19 (KRT19) using HepaRG (AID 2283512)
# Method in brief: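 HepaRG, 48 h chemical exposure, 8-pt half-log CRC from 100 uM, 0.5% DMSO vehicle, duplicates. Readout: TaqMan qRT-PCR of KRT19 mRNA, housekeeping-normalized (ACTB/GAPDH/POLR2A). Bidirectional fit vs DMSO baseline.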
# [7] = read-out: JUN Transcription Factor, JUN (gene 3725); assay: LTEA_HepaRG_JUN: Life Technologies and Expression Analysis (LTEA) Assay for JUN Transcription Factor using HepaRG (AID 2283513)
# Method in brief: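 Human HepaRG liver cells receive test chemicals in 0.5% DMSO for 48 h across an eight-point range topping at 100 uM. Expression changes in JUN are scored in both directions against the DMSO vehicle.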
# [8] = read-out: Lipase C (LIPC), LIPC (gene 3990); assay: LTEA_HepaRG_LIPC: Life Technologies and Expression Analysis (LTEA) Assay for Lipase C (LIPC) using HepaRG (AID 2283514)
# Method in brief: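 Read-out is LIPC transcript level by TaqMan qRT-PCR, normalized to three housekeeping genes, after 48 h chemical treatment of human HepaRG liver cells. Curves span eight concentrations topping at 100 uM; activity in either direction scored relative to 0.5% DMSO.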
# [9] = read-out: Lipoprotein lipase (LPL), LPL (gene 4023); assay: LTEA_HepaRG_LPL: Life Technologies and Expression Analysis (LTEA) Assay for Lipoprotein lipase (LPL) using HepaRG (AID 2283515)
# Method in brief: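 Read-out is LPL transcript level by qRT-PCR, normalized to three housekeeping genes and fitted bidirectionally against the DMSO control. Human HepaRG cells received chemicals for 48 h at up to 100 uM.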
# [10] = read-out: MicroRNA 122 (MIR122), gene 406906; assay: LTEA_HepaRG_MIR122: Life Technologies and Expression Analysis (LTEA) Assay for MicroRNA 122 (MIR122) using HepaRG (AID 2283516); further: the transcript read is the microRNA miR-122
# Method in brief: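 HepaRG, 48 h exposure, 8-pt half-log from 100 uM, 0.5% DMSO; TaqMan qRT-PCR; bidirectional fit vs DMSO.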
# [11] = read-out: matrix metalloproteinase-10 (MMP10), MMP10 (gene 4319); assay: LTEA_HepaRG_MMP10: Life Technologies and Expression Analysis (LTEA) Assay for matrix metalloproteinase-10 (MMP10) using HepaRG (AID 2283517)
# Method in brief: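 Gain or loss of MMP10 mRNA is fitted relative to the 0.5% DMSO vehicle. The human hepatic line HepaRG receives a 48-hour serum-free exposure, in duplicate, with a maximum concentration of 100 uM.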
# MYC, MYC (gene 4609) = assay: LTEA_HepaRG_MYC: Life Technologies and Expression Analysis (LTEA) Assay for MYC using HepaRG (AID 2283518)
# Method in brief: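 qRT-PCR read-out of MYC transcript (Fluidigm TaqMan, housekeeping-normalized) after 48 h chemical exposure of HepaRG cells; eight concentrations, top 100 uM, half-log steps. Bidirectional curve fitting against 0.5% DMSO vehicle baseline.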
# [12] = read-out: Paternally Expressed 10 (PEG10), PEG10 (gene 23089); assay: LTEA_HepaRG_PEG10: Life Technologies and Expression Analysis (LTEA) Assay for Paternally Expressed 10 (PEG10) using HepaRG (AID 2283520)
# Method in brief: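 Chemicals tested on HepaRG cells for 48 h, highest concentration 100 uM. PEG10 expression assessed by qRT-PCR relative to DMSO control.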
# [13] = read-out: Nuclear factor NF-kappa-B p105 subunit (Homo sapiens) (UniProt P19838); assay: LTEA_HepaRG_NFKB1: Life Technologies and Expression Analysis (LTEA) Assay for Nuclear Factor Kappa B Subunit 1 (NFKB1) using HepaRG (AID 2283521)
# Method in brief: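 Differentiated human HepaRG cells in serum-free induction medium with 0.5% DMSO were exposed for 48 h to eight half-log concentrations, top 100 uM, in duplicate. NFKB1 mRNA measured by Fluidigm TaqMan qRT-PCR, normalised to ACTB, GAPDH and POLR2A; bidirectional fit versus DMSO.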
# [14] = read-out: Protein phosphatase 2A (PPP2R4), PTPA (gene 5524); assay: LTEA_HepaRG_PPP2R4: Life Technologies and Expression Analysis (LTEA) Assay for Protein phosphatase 2A (PPP2R4) using HepaRG (AID 2283522)
# Method in brief: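 Gene-expression endpoint in HepaRG hepatic cells: 48 h treatment across eight half-log concentrations up to 100 uM in 0.5% DMSO. PPP2R4 mRNA by qRT-PCR, normalized to three endogenous control genes.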
# [15] = read-out: Phosphatase and tensin (PTEN), PTEN (gene 5728); assay: LTEA_HepaRG_PTEN: Life Technologies and Expression Analysis (LTEA) Assay for Phosphatase and tensin (PTEN) using HepaRG (AID 2283523)
# Method in brief: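 Read-out is PTEN transcript level by multiplexed TaqMan qRT-PCR after 48 h chemical treatment of human HepaRG cultures in serum-free induction medium. Concentrations spanned 100 uM downward in half-log steps, 0.5% DMSO throughout; activity fitted in both directions against vehicle.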
# [16] = read-out: solute carrier (SLC22A1), SLC22A1 (gene 6580); assay: LTEA_HepaRG_SLC22A1: Life Technologies and Expression Analysis (LTEA) Assay for solute carrier (SLC22A1) using HepaRG (AID 2283524)
# Method in brief: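 HepaRG (human liver line), 48 h dosing in serum-free induction medium; 8 conc., half-log down from 100 uM, 0.5% DMSO vehicle, duplicates. Endpoint: SLC22A1 mRNA, qRT-PCR, housekeeping-normalized; gain/loss fit vs DMSO.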
# [17] = read-out: Pyruvate Dehydrogenase Kinase 4 (PDK4), PDK4 (gene 5166); assay: LTEA_HepaRG_PDK4: Life Technologies and Expression Analysis (LTEA) Assay for Pyruvate Dehydrogenase Kinase 4 (PDK4) using HepaRG (AID 2283525)
# Method in brief: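 In this multiplexed human HepaRG expression assay, cells are treated 48 h with test chemicals across an eight-point range starting at 100 uM. PDK4 mRNA changes, normalized to ACTB/GAPDH/POLR2A, are fitted in both directions relative to vehicle.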
# [18] = read-out: matrix metalloproteinase-3 (MMP3), MMP3 (gene 4314); assay: LTEA_HepaRG_MMP3: Life Technologies and Expression Analysis (LTEA) Assay for matrix metalloproteinase-3 (MMP3) using HepaRG (AID 2283519)
# Method in brief: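 HepaRG, human; 48 h dosing, 8 conc. (max 100 uM, half-log), duplicate, 0.5% DMSO. Readout: MMP3 transcript by Fluidigm TaqMan qRT-PCR, ACTB/GAPDH/POLR2A-normalised. Gain or loss fitted vs DMSO.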
# [19] = read-out: NAD(P)H dehydrogenase [quinone] 1 (NQO1), NQO1 (gene 1728); assay: LTEA_HepaRG_NQO1: Life Technologies and Expression Analysis (LTEA) Assay for NAD(P)H dehydrogenase [quinone] 1 (NQO1) using HepaRG (AID 2283526)
# Method in brief: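 Human HepaRG hepatic cells received chemicals for 48 h in serum-free induction medium with 0.5% DMSO, up to 100 uM. Expression was assessed by TaqMan qRT-PCR against housekeeping controls and fitted bidirectionally against DMSO.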
# Nuclear factor NF-kappa-B p105 subunit (Homo sapiens), sequence (P19838 whole entry, looked up): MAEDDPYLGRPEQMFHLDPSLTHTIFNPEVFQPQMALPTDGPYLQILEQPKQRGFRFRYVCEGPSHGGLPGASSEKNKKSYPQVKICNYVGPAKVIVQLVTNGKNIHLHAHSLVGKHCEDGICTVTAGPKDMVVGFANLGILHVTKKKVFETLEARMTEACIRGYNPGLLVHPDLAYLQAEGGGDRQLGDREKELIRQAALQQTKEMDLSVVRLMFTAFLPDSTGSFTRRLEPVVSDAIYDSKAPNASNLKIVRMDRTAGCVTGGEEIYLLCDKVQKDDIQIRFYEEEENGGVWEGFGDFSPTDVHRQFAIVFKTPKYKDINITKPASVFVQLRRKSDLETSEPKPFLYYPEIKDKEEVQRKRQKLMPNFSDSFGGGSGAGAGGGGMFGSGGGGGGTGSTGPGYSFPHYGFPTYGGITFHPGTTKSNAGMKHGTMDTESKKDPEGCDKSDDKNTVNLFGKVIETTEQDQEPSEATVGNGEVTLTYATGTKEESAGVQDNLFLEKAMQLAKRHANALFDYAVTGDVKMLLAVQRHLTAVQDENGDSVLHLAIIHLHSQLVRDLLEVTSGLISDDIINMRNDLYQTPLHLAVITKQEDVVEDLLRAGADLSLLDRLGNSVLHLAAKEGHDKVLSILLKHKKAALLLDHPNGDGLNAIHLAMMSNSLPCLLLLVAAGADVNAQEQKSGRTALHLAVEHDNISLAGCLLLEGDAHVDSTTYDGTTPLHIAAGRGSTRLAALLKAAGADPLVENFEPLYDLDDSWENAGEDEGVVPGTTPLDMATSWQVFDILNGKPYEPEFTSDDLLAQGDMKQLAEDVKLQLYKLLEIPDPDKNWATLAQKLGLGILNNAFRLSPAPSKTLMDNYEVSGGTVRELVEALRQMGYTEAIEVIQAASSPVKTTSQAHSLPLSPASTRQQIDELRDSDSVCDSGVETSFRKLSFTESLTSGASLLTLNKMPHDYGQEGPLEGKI
compound,measurement,setting,value
C[N+]1(C)CCCCC1,outcome,[1],inactive
same,outcome,[2],inactive
same,outcome,[3],inactive
same,outcome,[4],inactive
same,outcome,[5],inactive
same,outcome,[6],inactive
same,outcome,[7],inactive
same,outcome,[8],inactive
same,outcome,[9],inactive
same,outcome,[10],inactive
same,outcome,[11],inactive
same,outcome,"MYC, MYC (gene 4609)",inactive
same,outcome,[12],inactive
same,outcome,[13],inactive
same,outcome,[14],inactive
same,outcome,[15],inactive
same,outcome,[16],inactive
same,outcome,[17],inactive
CCCCOC(=O)[C@@H](C)Oc1ccc(Oc2ccc(C#N)cc2F)cc1,outcome,[1],inactive
same,outcome,[2],inactive
same,outcome,[3],inactive
same,outcome,[4],inactive
same,outcome,[5],inactive
same,outcome,[6],inactive
same,outcome,[7],inactive
same,outcome,[8],inactive
same,AC50,[9],40.4 µM (active)
same,outcome,[10],inactive
same,outcome,[11],inactive
same,outcome,"MYC, MYC (gene 4609)",inactive
same,outcome,[18],inactive
same,outcome,[12],inactive
same,outcome,[13],inactive
same,outcome,[14],inactive
same,outcome,[15],inactive
same,outcome,[16],inactive
same,AC50,[17],49.8 µM (active)
FC(F)C(F)(F)OCC(Cn1cncn1)c1ccc(Cl)cc1Cl (stereo not drawn),AC50,[1],31.9 µM (active)
same,AC50,[2],31.4 µM (active)
same,AC50,[3],78.5 µM (active)
same,outcome,[4],inactive
same,AC50,[5],66.8 µM (active)
same,outcome,[6],inactive
same,outcome,[7],inactive
same,AC50,[8],49.8 µM (active)
same,AC50,[9],31.3 µM (active)
same,AC50,[10],59.2 µM (active)
same,AC50,[11],49.8 µM (active)
same,AC50,"MYC, MYC (gene 4609)",37.3 µM (active)
same,outcome,[12],inactive
same,outcome,[13],inactive
same,AC50,[14],90.4 µM (active)
same,outcome,[15],inactive
same,AC50,[16],19.7 µM (active)
same,AC50,[17],12 µM (active)
S=C1NCCN1,outcome,[1],inactive
same,outcome,[2],inactive
same,outcome,[3],inactive
same,outcome,[4],inactive
same,outcome,[5],inactive
same,outcome,[6],inactive
same,outcome,[7],inactive
same,outcome,[8],inactive
same,outcome,[9],inactive
same,outcome,[10],inactive
same,outcome,[11],inactive
same,outcome,"MYC, MYC (gene 4609)",inactive
same,outcome,[18],inactive
same,outcome,[12],inactive
same,outcome,[13],inactive
same,outcome,[14],inactive
same,outcome,[15],inactive
same,outcome,[16],inactive
same,outcome,[17],inactive
CN(C)C(=O)Nc1cccc(C(F)(F)F)c1,outcome,[1],inactive
same,outcome,[2],inactive
same,outcome,[3],inactive
same,outcome,[4],inactive
same,outcome,[5],inactive
same,outcome,[6],inactive
same,outcome,[7],inactive
same,AC50,[8],50 µM (active)
same,outcome,[9],inactive
same,outcome,[10],inactive
same,outcome,[11],inactive
same,outcome,"MYC, MYC (gene 4609)",inactive
same,AC50,[18],82.7 µM (active)
same,outcome,[12],inactive
same,outcome,[13],inactive
same,outcome,[14],inactive
same,outcome,[15],inactive
same,outcome,[16],inactive
same,outcome,[17],inactive
same,outcome,[19],inactive
CCCCN(CC)c1c([N+](=O)[O-])cc(C(F)(F)F)cc1[N+](=O)[O-],outcome,[1],inactive
same,outcome,[2],inactive
same,outcome,[3],inactive
same,outcome,[4],inactive
same,outcome,[5],inactive
same,outcome,[6],inactive
same,outcome,[7],inactive
same,outcome,[8],inactive
same,outcome,[9],inactive
same,outcome,[10],inactive
same,outcome,[11],inactive
same,outcome,"MYC, MYC (gene 4609)",inactive
same,outcome,[18],inactive
same,outcome,[12],inactive
same,outcome,[13],inactive
same,outcome,[14],inactive
same,outcome,[15],inactive
same,outcome,[16],inactive
same,outcome,[17],inactive
